Laboratory results from PubChem BioAssay AID632 (National Center for Advancing Translational Sciences (NCATS), 2007).
The list shows a part of the results. Activity calls are given as the source filed them.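 Rule for the calls: active = compound lowering the Hsp90 and TPR2A binding signal, whether or not the linker counterscreen also flagged it as an artifact; inactive = the rest.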

These compounds were tested on Hsp90 C-terminal peptide / TPR2A co-chaperone interaction (assay: Confirmation Concentration-Response Assay and Counterscreen for Disrupters of an Hsp90 Co-Chaperone Interaction). Details: AlphaScreen TPR2A-His6 / biotin-Hsp90 peptide binding; at 46 µM (top of the series) unless noted.
From the text: NIH Chemical Genomics Center [NCGC] NIH Molecular Libraries Screening Centers Network [MLSCN] MLSCN Grant: X01 MH077625-01 NCGC Assay Overview: Hsp90 (heat shock protein 90) is the essential molecular chaperone and it accounts for 1-2% of all cytosolic proteins and is critical for the activity of diverse cellular proteins that are involved in a variety of cellular processes, including development, cell cycle, and steroid hormone signaling. Its client proteins include signaling kinases such as IGF1R, Akt, v-Src, Raf-1; regulators of cell survival such as Bcr-Abl; and transcription factors such as mutated p53, estrogen and progesterone receptors. Hsp90 has emerged as an important target for cancer treatment due to its essential role in maintaining transformation and regulating the function of oncogenic signaling proteins. The in vivo function of Hsp90 is regulated by the binding and hydrolysis of ATP at its N-terminal. Geldanamycin binds to ATP site and inhibit Hsp90 function. Geldanamycin and its analogues are under clinical trials in cancer patients. […] This domain contains the binding site for tetratricopeptide repeat (TPR) domains on HOP (Hsp Organizing Protein). TPR is a structural motif used by a significant number of cochaperones by which the in vivo function of Hsp90 is regulated. TPR2A on HOP binds specifically to MEEVD motif of the C-terminal of Hsp90. […]
NCGC Assay Protocol Summary: The assay was performed to confirm activity from an initial qHTS screen, and to counterscreen for alpha screen platform artifacts. All samples were reordered, as powders when available, and sample material was evaluated for impurities and/or incorrect molecular mass at NCGC. […] Plates were read on EnVision (PerkinElmer, Boston, MA).TPR2A-His6 was produced using a bacteria expression system and purified using a well developed method (Ghosh et al., 2000). […] TPR2A-His6 binding to biotin-Hsp90 will bring streptavidin donor beads and nickel chelate acceptor beads (PerkinElmer) together and can be measured by Alpha reading by EnVision (PerkinElmer). […]

Q: `Oc1c(C(c2ccccn2)N2CCOCC2)ccc2cccnc12` (stereo not drawn) was tested. Which activity, negative = inhibition did it give?
A: The activity, negative = inhibition was -99.8% [alpha-screen platform artifact] (active).

Q: With `Cc1nnc2[nH]c(=O)n(C)c(=O)c2n1` as the compound, how does the activity, negative = inhibition read?
A: Its activity, negative = inhibition is 5.91% [at 40 µM] (inactive).

Q: Which activity, negative = inhibition does the source give for `CCOC(=O)c1c(NC(=O)CSc2nnc(Cc3csc(N)n3)n2C)sc(C)c1C` here?
A: The activity, negative = inhibition was -99.5% [alpha-screen platform artifact] (active).
